The values below come from PubChem BioAssay.

Structures are written as SMILES. Calls of active or inactive are those of the source. Unless noted, the rule behind the calls is not given here.

A short description of experiment [1]: compounds binding Alexa647 anti-His antibody – biochemical, small-molecule microarray, 635 nm fluorescence, artefact control for SMM control protein annotation, primary screen (AID 1128).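 Note: score merges feature fluorescence with signal-to-noise for each printed compound spot.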 As to conditions: higher = more signal.
In experiment [2] the test system is Human papillomavirus type 1a E7 protein (residues 1-88). Put plainly: HPV1a E7 small-molecule binders, primary screen, biochemical, small-molecule microarray, residues 1-88, 635 nm (AID 1129). As to conditions: small-molecule microarray binding, fluorescence 635 nm; higher = more signal.
The target in experiment [3] is Focal adhesion kinase 1 (Homo sapiens) (UniProt Q05397). Put plainly: PTK2 protein binding on printed compound slides – biochemical, small-molecule microarray, 635/667 nm fluorescence, BSA, DTT, primary screen (AID 1130).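 Note: composite of spot emission at 667 nm and signal to noise over triplicate slides.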 Particulars: 635 nm fluorescence, higher = more signal.
Chain of Focal adhesion kinase 1 (Homo sapiens) (Q05397 whole entry, looked up): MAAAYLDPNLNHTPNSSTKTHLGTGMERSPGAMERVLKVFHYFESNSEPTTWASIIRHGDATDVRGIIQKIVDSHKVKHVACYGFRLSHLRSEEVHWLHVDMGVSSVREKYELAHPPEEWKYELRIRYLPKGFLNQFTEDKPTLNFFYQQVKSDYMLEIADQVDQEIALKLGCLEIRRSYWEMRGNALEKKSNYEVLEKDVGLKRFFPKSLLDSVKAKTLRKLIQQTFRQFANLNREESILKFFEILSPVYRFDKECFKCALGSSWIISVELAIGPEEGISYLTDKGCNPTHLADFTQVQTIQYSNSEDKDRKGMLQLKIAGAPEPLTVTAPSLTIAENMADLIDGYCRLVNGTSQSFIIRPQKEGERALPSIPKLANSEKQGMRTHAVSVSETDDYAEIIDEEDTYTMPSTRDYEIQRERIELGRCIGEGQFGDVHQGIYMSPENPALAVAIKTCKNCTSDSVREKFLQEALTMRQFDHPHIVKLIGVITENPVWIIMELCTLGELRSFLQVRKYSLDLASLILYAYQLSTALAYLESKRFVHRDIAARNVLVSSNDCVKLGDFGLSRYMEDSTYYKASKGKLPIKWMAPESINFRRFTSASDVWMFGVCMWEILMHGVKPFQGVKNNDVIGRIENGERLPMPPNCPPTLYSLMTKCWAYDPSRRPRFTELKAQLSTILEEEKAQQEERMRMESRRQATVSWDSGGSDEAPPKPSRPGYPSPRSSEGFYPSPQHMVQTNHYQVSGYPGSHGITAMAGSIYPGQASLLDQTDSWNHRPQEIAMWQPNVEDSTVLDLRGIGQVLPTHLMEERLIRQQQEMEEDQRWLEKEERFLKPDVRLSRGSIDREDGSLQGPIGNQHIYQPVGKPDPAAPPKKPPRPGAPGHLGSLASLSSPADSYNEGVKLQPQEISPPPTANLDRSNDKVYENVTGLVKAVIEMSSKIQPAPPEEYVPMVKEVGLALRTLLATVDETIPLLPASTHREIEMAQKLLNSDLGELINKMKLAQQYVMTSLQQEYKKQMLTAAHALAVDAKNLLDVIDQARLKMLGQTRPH
Experiment [4] concerns Fibrinogen (Alexa647-labelled). Put plainly: Alexa647-fibrinogen binding to printed small molecules – biochemical, small-molecule microarray, 635/667 nm fluorescence, artefact control for SMM control-protein annotation, profiling panel (AID 1131).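 Note: z-score merges 667 nm fluorescence with per-spot signal-to-noise over triplicate slides.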 As to conditions: fibrinogen-A647 binding fluorescence, higher = more signal.
The target in experiment [5] is Follistatin (Homo sapiens) (UniProt P19883). In words: FST protein binding to printed compounds – biochemical, small-molecule microarray, 635/667 nm fluorescence, primary screen (AID 1132). Particulars: 635 nm fluorescence, higher = more signal.
Chain of Follistatin (Homo sapiens) (P19883 whole entry, looked up): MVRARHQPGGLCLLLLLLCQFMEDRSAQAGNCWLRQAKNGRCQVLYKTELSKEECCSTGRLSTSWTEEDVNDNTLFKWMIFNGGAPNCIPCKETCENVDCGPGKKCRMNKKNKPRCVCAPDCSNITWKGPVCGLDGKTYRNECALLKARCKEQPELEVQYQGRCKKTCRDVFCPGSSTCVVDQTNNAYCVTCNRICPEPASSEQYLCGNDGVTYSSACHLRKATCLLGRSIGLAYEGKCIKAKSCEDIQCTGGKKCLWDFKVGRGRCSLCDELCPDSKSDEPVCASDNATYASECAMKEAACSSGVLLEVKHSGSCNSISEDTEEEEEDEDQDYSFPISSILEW
In experiment [6] the target is Fibroblast growth factor 2 (Homo sapiens) (UniProt P09038). Put plainly: basic fibroblast growth factor binding to printed compounds – biochemical, small-molecule microarray, 635/667 nm fluorescence, primary screen (AID 1133). As to conditions: FGF2, fluorescence 635/667, higher = more signal.
Chain of Fibroblast growth factor 2 (Homo sapiens) (P09038 whole entry, looked up): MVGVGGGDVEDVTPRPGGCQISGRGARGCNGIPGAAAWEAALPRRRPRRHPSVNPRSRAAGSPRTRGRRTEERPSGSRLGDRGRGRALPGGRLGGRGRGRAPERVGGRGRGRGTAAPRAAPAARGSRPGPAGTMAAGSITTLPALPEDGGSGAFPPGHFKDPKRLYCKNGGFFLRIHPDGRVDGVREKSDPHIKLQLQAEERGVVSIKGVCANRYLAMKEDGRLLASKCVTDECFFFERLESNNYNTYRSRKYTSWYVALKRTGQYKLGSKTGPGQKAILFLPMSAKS
A short description of experiment [7]: JC-1 mitochondrial potential readout, lung cancer cells – cell-based, A549, JC-1 fluorescence, basal, 24 h, 100 nL, profiling panel (AID 1138).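 Note: A549 lung adenocarcinoma cells under basal conditions with no added stimulus; test concentration not given here.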 As to conditions: higher = more signal.
For experiment [8], the system named is Lefty1. Put plainly: Lefty1 protein binding to printed compounds – biochemical, small-molecule microarray, 635/667 nm fluorescence, primary screen (AID 1139). Particulars: fluorescence 635/667, higher = more signal.
Experiment [9] deals with wheat germ agglutinin (Triticum aestivum), Alexa647-labelled. In words: Alexa647-WGA lectin binding to printed small molecules – biochemical, small-molecule microarray, 635/667 nm fluorescence, artefact control for SMM control-protein annotation, profiling panel (AID 1140).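 Note: score merges 667 nm feature emission with signal to noise over triplicate slides.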 As to conditions: WGA-A647 binding, 635 nm fluorescence, higher = more signal.
Experiment [10] concerns the target Luciferin 4-monooxygenase (Photinus pyralis) (UniProt P08659). Put plainly: inhibition of purified Photinus pyralis luciferase – biochemical, luminescence, purified enzyme, 2006 set, primary screen (AID 1141).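 Note: cell-free assay with purified firefly luciferase at 100 ng per well in PBS; test concentration not given here.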 As to conditions: purified firefly luciferase, SteadyGlo luminescence, 30 min; higher = more signal, called active from +8 up or from −8 down.
Experiment [11] deals with Wnt5a (protein binding on small-molecule microarray). In words: small molecules binding Wnt5a protein – biophysical, small-molecule microarray, 635/667 nm fluorescence, primary screen (AID 1142).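 Note: fluorescence read at 667 nm with signal to noise per printed feature.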 Particulars: 635 nm fluorescence, higher = more signal.
Experiment [12] is described as follows: ATP-based viability of Huh7 replicon cells – cell-based, CellTiter-Glo luminescence, basal, 48 h, cytotoxicity control for HCV replication inhibitor project, primary screen (AID 1143).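 Note: Huh7 hepatoma cells carrying a hepatitis C replication reporter with no stimulus; test concentration not given here.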 Particulars: higher = more signal, called active from +8 up or from −8 down.
Experiment [13] is described as follows: Pseudomonas biofilm growth suppression – PAO1 strain, BacTiter-Glo luminescence, LB-PBS, primary screen (AID 1144). Particulars: P. aeruginosa PAO1 biofilm, 12 h, higher = more signal.
Experiment [14] in a line: basal CRE-LacZ reporter activity in PC12 – cell-based, unstimulated, primary screen (AID 1145). As to conditions: no forskolin, luminescence, 4.5 h, higher = more signal, called active from +8 up or from −8 down.
The nature of experiment [15]: forskolin-driven CRE-LacZ activity in PC12 – cell-based, CRE-LacZ reporter, forskolin-stimulated, primary screen (AID 1146).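 Note: PC12 cells with 6xCRE LacZ reporter stimulated by forskolin 10 µM; beta-galactosidase reporter signal reflecting CREB driven transcription.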 Particulars: luminescence, 4.5 h, higher = more signal, called active from +8 up or from −8 down.
Experiment [16] has as its target Streptavidin (Streptomyces avidinii) (UniProt P22629). Put plainly: compounds binding control protein streptavidin – biophysical, small-molecule microarray, 635/667 nm fluorescence, artefact control for SMM compound annotation, primary screen (AID 1147).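 Note: signal reflects streptavidin binding to arrayed compounds as a control protein.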 As to conditions: higher = more signal.
Experiment [17] in a line: probe aInhba binding on compound microarray – biochemical, small-molecule microarray, 635/667 nm fluorescence, primary screen (AID 1148).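 Note: score merges 667nm spot fluorescence with signal-to-noise for antibody binding to printed compounds.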 As to conditions: higher = more signal.
Experiment [18] has as its target Torsin-1A (Homo sapiens) (UniProt O14656). In words: TOR1A wild-type binding on microarray – cell lysate, small-molecule microarray, lysate, 635/667 nm, primary screen (AID 1149). As to conditions: COS7 hTOR1A-WT lysate, 635 nm fluorescence, higher = more signal.
Experiment [19] has the same target. Put plainly: torsin A mutant lysate binding on microarrays – cell lysate, small-molecule microarray, COS7 lysate, 635/667 nm fluorescence, primary screen (AID 1150).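 Note: score pools 667 nm emission and signal to noise measuring lysate protein binding.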 As to conditions: COS7 hTOR1A mutant lysate, 635 nm fluorescence, higher = more signal.
The test system of experiment [20] is Sonic hedgehog protein (Shh). In words: Sonic hedgehog microarray binding compounds – biochemical, small-molecule microarray, 635/667 nm fluorescence, primary screen (AID 1151).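 Note: Shh protein binding to compounds spotted on small-molecule microarray slides; score combines spot fluorescence intensity with signal-to-noise across triplicate slides.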 As to conditions: 635 nm fluorescence, higher = more signal.

Chain of Torsin-1A (Homo sapiens) (O14656 whole entry, looked up): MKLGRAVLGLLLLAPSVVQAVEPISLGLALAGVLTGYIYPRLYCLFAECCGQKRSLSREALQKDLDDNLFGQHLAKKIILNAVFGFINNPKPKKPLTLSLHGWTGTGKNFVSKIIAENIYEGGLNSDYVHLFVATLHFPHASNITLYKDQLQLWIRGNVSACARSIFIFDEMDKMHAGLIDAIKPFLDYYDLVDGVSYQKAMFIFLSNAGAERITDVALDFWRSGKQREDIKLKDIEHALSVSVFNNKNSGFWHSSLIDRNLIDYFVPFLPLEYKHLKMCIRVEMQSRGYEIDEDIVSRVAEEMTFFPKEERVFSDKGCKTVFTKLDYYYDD
Chain of Luciferin 4-monooxygenase (Photinus pyralis) (P08659 whole entry, looked up): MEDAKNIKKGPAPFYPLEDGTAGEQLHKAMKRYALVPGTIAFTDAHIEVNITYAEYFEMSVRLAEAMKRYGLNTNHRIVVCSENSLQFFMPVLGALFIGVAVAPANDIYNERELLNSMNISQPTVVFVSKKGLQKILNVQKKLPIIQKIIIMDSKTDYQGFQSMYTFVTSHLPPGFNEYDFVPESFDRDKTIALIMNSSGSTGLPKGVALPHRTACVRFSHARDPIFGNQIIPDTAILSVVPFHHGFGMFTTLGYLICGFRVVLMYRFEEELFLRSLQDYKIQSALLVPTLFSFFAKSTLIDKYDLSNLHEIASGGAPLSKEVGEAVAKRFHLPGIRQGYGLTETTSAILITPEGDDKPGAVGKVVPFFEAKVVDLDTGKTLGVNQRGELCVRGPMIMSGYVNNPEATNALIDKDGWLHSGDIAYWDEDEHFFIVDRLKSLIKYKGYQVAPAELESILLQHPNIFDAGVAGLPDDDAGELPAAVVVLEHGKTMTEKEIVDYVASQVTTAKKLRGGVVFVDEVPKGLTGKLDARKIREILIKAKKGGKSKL
Chain of Streptavidin (Streptomyces avidinii) (P22629 whole entry, looked up): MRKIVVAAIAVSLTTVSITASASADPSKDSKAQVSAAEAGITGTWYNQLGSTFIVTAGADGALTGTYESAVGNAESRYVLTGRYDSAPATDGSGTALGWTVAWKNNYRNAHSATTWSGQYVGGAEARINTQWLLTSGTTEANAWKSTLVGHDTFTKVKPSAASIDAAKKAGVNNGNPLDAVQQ

`COc1ccc(CCN2C(=O)[C@@]3(c4ccc([N+](=O)[O-])cc4)CC(=O)N(CC45CC6CC(CC(C6)C4)C5)[C@@H]3c3ccc(CO)cc32)cc1`: the composite z-score in experiment [1] was 0.286; in experiment [2], 0.415; in experiment [3] it was 0.38; in experiment [4], 0.138; in [5] it was 0.572; in experiment [6] it was -0.0451. In addition, the composite z-score in experiment [8] was -0.531; in experiment [9] it was -0.0366; in [11], -0.209; in [16], -0.168; in experiment [17], 0.333; in experiment [18] it was 0.16. The composite z-score in experiment [19] was determined as 0.335; in experiment [20] it was 0.483. For the same molecule, the z-score in [7] was 1.15; in experiment [10], -0.736 (inactive); in experiment [12], -0.252 (inactive); in experiment [13], 0.655 (inactive); in experiment [14] it was 0.155 (inactive); in experiment [15], -0.036 (inactive).

With `COCCOC(=O)N1C(=O)[C@@]2(c3cc(C#CCC(C(=O)OC)C(=O)OC)ccc31)[C@H](c1ccccc1OCCO)N1[C@H](c3ccccc3)[C@H](c3ccccc3)OC(=O)[C@H]1[C@@H]2C(=O)N1CCCCCCC1`, the composite z-score came to 1.75 in experiment [1]; 1.18 in experiment [2]; 0.384 in experiment [3]; 0.744 in experiment [4]; 1.51 in experiment [5]; 1.05 in [6]. The composite z-score in experiment [8] stood at 1.55; in [9] it was 0.529; in [11], 1.16; in experiment [16] it was 2.45; in experiment [17], 0.628; in experiment [18], 1.29. The composite z-score in experiment [19] came to 0.96; in experiment [20], 1.66. For the same molecule, the z-score is -0.729 in [7]; 0.406 (inactive) in [10]; -1.66 (inactive) in experiment [12]; -0.129 (inactive) in experiment [13]; -0.329 (inactive) in [14]; 0.0965 (inactive) in experiment [15].

Regarding `C[C@]1(C(=O)NCCN2CCOCC2)c2ccccc2C(=O)N(Cc2ccccc2)[C@H]1c1ccc(CO)cc1`, the composite z-score is 1.6 in experiment [1]; -0.385 in experiment [2]; -0.43 in experiment [3]; -0.665 in experiment [4]; 0.0342 in experiment [5]; -0.256 in experiment [6]. The composite z-score is -0.718 in [8]; -0.208 in experiment [9]; -0.21 in [11]; -0.833 in experiment [16]; -0.0405 in experiment [17]; 0.403 in experiment [18]. Also, the composite z-score in [19] is 0.915; in [20], -0.928. Moreover, the z-score is -1.19 in experiment [7]; 1.47 (inactive) in experiment [10]; -1.82 (inactive) in experiment [12]; -2.31 (inactive) in experiment [13]; -0.412 (inactive) in [14]; -0.0192 (inactive) in experiment [15].

With `C#CCCCON=C1C[C@@H](O)[C@@H](O)[C@@H]2[C@@H]3C(=O)N(Cc4ccc5c(c4)OCO5)C(=O)[C@@H]3CC[C@H]12`, the composite z-score was determined as 0.833 in experiment [1]; 0.57 in experiment [2]; 0.168 in [3]; 0.573 in experiment [4]; 1.03 in [5]; 0.4 in experiment [6]. Also, the composite z-score in experiment [8] is 1.59; in [9], -0.142; in [11], 0.322; in experiment [16], 1.26; in experiment [17], -0.261; in experiment [18] it was 0.572. Besides, the composite z-score in experiment [19] amounted to 0.267; in experiment [20], 1.42. Besides, the z-score is -0.421 in experiment [7]; 0.975 (inactive) in experiment [10]; 0.0582 (inactive) in experiment [12]; 0.448 (inactive) in experiment [13]; -0.657 (inactive) in [14]; 0.653 (inactive) in [15].
